{"source": "the supplement of paper PMC10849652", "note": "Of roughly 8,800 targets only a part is listed; those with a hit were picked by preference. About 0.5% of all pairs of compound and target were hits. Unmarked numbers belong to inactive results."}
{"compound": "CS(=O)(=O)CCNCc1ccc(-c2ccc3ncnc(Nc4ccc(OCc5cccc(F)c5)c(Cl)c4)c3c2)o1 [lapatinib]", "assay": "log2 fold change, soluble protein after heating vs DMSO (PISA); higher = thermal stabilisation; K562 lysate, 10 uM; active = over 0.2 and 3.5 SD of the protein, either way, in both replicates (recomputed)", "outline": "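Pellets of K562 cells were dounce-homogenised in PBS pH 7.4 with 1 mM MgCl2, and the crude extract was held at 1 mg/mL protein for a 30 min treatment with 10 μM compound. Aliquots were heated for 3 min over 48°C-58°C and pooled before NP-40 was added to 0.5% at 4°C. The supernatant from 21,000xg for 90 min was quantified by TMTpro 16plex LC-MS/MS with channel sums equalised. Values are reported from duplicates as log-two fold change in thermal stability relative to solvent controls.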"}
{"target": "AIMP2 isoform 2 (UniProt Q13155)", "sequence (Q13155 whole entry, looked up)": "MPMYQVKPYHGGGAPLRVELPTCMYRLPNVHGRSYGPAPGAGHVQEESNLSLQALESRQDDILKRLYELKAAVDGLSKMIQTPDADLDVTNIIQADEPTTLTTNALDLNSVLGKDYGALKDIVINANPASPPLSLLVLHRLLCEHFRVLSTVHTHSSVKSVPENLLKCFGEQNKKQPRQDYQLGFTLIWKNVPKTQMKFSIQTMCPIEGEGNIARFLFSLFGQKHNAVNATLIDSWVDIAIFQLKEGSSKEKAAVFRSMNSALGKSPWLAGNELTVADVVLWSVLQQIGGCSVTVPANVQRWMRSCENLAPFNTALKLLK", "log2 fold change": -0.058}
{"target": "ACIN1 (UniProt E7EQT4)", "log2 fold change": -0.001}
{"target": "ABRACL (UniProt Q9P1F3)", "sequence (Q9P1F3 whole entry, looked up)": "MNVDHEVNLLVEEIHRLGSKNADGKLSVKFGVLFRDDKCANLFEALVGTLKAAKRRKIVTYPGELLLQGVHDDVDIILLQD", "log2 fold change": 0.154}
{"target": "ADD1 isoform 4 (UniProt P35611)", "log2 fold change": -0.006}
{"target": "ANKRD10 (UniProt Q9NXR5)", "sequence (Q9NXR5 whole entry, looked up)": "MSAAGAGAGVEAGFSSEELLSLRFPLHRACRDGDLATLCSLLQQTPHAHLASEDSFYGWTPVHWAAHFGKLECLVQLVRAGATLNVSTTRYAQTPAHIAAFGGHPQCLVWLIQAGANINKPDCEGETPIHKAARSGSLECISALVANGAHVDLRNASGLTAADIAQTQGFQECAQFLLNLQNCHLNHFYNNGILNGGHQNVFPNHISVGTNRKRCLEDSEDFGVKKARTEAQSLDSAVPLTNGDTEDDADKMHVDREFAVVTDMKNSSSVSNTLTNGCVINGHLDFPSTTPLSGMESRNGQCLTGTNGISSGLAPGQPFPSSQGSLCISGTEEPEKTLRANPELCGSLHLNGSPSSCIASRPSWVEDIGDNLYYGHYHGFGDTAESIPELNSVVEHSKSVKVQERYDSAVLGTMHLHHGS", "log2 fold change": -0.074}
{"target": "ALDH3A1 (UniProt P30838)", "sequence (P30838 whole entry, looked up)": "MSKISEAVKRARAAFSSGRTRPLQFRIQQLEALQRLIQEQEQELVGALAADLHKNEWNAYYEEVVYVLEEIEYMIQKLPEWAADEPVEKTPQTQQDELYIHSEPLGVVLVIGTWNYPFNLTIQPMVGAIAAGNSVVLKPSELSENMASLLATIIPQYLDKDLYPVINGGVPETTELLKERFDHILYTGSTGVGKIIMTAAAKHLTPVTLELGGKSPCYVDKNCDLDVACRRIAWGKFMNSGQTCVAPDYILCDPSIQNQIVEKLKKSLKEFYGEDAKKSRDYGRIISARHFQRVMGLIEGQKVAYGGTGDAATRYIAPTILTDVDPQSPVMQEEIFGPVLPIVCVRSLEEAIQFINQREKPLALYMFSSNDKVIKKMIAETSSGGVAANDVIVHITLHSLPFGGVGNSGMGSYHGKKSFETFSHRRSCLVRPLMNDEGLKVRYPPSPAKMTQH", "log2 fold change": -0.002}
{"target": "ANXA2 (UniProt H0YL33)", "log2 fold change": 0.026}
{"target": "ALG3 (UniProt Q92685)", "log2 fold change": -0.069}
{"target": "ABCA3 (UniProt Q99758)", "sequence (Q99758 whole entry, looked up)": "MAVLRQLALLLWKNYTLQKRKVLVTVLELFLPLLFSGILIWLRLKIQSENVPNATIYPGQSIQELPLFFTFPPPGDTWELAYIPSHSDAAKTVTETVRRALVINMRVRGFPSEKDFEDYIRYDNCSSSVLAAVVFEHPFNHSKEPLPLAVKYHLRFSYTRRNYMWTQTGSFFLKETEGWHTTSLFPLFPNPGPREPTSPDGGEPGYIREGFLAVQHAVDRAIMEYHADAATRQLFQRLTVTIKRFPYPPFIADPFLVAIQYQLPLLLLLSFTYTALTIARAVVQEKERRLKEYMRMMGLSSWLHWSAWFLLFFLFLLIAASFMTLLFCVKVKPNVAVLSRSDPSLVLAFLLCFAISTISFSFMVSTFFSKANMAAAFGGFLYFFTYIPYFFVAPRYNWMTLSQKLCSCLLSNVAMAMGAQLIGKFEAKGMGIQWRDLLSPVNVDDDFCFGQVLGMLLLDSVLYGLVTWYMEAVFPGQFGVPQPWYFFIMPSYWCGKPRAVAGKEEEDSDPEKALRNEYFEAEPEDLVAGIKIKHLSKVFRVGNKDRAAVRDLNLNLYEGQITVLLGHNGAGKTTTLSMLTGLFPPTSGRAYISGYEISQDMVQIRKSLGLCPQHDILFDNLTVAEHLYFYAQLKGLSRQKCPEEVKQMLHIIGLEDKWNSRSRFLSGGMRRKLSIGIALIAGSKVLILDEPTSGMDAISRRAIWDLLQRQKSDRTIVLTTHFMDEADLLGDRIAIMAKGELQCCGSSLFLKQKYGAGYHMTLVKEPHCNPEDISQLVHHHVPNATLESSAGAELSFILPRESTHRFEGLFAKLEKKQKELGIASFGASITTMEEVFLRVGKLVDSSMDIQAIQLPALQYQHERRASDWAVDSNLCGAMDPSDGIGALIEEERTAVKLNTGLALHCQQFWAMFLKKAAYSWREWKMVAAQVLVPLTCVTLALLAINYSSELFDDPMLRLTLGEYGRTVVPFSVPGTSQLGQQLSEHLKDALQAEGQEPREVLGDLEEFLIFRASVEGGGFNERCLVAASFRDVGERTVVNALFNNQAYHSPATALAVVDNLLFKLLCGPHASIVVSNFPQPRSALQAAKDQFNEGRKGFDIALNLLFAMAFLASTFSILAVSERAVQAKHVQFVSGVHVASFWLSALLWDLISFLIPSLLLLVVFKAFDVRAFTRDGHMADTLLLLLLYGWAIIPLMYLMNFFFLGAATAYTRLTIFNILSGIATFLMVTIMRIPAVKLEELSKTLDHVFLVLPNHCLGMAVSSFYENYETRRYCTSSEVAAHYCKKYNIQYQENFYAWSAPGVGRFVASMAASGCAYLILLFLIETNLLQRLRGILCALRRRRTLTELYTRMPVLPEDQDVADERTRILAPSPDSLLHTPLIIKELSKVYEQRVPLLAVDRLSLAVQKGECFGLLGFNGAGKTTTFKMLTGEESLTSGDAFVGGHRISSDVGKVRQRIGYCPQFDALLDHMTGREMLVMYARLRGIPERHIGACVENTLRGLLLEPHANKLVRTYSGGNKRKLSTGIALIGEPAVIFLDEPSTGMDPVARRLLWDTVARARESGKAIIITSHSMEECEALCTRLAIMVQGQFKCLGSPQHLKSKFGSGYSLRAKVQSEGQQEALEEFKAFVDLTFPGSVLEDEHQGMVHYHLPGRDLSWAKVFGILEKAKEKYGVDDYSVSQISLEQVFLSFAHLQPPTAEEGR", "log2 fold change": 0.025}
{"target": "ARL13B (UniProt Q3SXY8)", "log2 fold change": 0.016}
{"target": "ADK, A0A5F9ZH76", "log2 fold change": -0.013}
{"target": "ARHGEF2 (UniProt V9GYF0)", "log2 fold change": -0.134}
{"target": "ACYP2 (UniProt P14621)", "sequence (P14621 whole entry, looked up)": "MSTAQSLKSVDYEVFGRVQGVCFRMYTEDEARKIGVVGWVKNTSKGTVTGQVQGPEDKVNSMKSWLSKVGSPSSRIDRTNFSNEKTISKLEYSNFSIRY", "log2 fold change": -0.049}
{"target": "ABI1 isoform 6 (UniProt Q8IZP0)", "sequence (Q8IZP0 whole entry, looked up)": "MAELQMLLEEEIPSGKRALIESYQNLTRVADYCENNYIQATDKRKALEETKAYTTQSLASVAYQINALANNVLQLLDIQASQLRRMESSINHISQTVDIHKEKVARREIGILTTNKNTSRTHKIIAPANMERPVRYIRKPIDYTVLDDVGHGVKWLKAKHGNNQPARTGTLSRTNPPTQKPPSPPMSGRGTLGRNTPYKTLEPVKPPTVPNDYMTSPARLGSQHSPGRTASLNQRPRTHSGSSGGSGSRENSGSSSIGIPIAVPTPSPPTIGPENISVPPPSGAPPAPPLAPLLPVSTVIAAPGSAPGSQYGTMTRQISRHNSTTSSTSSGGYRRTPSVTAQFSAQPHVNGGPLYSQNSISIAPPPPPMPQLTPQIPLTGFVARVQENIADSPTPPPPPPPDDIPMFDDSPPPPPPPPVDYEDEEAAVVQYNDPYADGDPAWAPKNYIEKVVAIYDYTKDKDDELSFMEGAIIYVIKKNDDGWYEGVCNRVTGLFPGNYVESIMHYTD", "log2 fold change": 0.007}
{"target": "AGGF1 (UniProt Q8N302)", "log2 fold change": -0.046}
{"target": "ACTG1 (UniProt K7EM38)", "log2 fold change": -0.08}
{"target": "ACLY isoform 2 (UniProt P53396)", "log2 fold change": 0.012}
{"target": "ANKRD44 isoform 2 (UniProt Q8N8A2)", "log2 fold change": -0.004}
{"target": "ABCC5 (UniProt O15440)", "log2 fold change": 0.013}
{"target": "ANKRD30B (UniProt Q9BXX2)", "log2 fold change": -0.049}
{"target": "AP3D1 isoform 2 (UniProt O14617)", "sequence (O14617 whole entry, looked up)": "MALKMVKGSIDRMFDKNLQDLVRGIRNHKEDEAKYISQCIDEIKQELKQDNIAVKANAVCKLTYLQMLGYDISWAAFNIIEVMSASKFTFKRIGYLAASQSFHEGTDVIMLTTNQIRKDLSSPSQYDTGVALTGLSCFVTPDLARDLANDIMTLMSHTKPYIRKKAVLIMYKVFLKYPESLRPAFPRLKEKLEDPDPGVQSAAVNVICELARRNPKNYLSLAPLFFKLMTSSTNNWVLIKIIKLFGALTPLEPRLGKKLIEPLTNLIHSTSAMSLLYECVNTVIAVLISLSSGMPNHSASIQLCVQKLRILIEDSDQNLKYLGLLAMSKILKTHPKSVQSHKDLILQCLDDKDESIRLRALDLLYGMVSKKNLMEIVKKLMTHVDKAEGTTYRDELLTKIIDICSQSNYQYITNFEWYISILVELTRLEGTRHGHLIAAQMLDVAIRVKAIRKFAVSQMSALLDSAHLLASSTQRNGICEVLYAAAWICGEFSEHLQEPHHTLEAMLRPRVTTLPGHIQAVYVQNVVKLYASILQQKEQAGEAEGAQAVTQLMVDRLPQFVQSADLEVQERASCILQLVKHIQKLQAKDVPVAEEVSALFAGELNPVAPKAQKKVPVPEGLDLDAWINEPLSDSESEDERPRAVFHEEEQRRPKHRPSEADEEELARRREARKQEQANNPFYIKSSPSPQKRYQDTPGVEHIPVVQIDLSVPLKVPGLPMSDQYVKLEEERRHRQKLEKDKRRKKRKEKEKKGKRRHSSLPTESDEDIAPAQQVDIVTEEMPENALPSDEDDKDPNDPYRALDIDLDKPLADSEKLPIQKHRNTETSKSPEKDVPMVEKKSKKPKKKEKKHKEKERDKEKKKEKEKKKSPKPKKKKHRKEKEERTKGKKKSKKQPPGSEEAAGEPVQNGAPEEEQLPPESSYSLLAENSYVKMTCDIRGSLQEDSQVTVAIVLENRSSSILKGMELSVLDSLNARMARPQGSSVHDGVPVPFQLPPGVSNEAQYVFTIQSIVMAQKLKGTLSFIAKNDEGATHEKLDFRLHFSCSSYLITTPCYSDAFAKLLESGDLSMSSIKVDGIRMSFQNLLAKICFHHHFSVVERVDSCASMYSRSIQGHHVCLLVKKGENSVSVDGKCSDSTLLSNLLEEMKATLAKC", "log2 fold change": 0.084}
{"target": "ANXA5 (UniProt P08758)", "log2 fold change": 0.005}
